High-throughput results from PubChem.
A selection: hits, their analogues and other compounds. The true share with any hit is near 4%.
D1 potentiator: human D1 dopamine receptor positive modulation. HEK293 TREx D1 cells, calcium flux, dopamine EC20 potentiation. P21728. potentiation, % at 10 µM. 360,000 tested, 0.036% active; in the data active means potentiation above about 30%
GRP78 ERSR act: inducers of ER stress response in human glioma cells; 420,000 tested, 0.02% active; U87-MG GRP78 promoter luciferase reporter, 16 h; Potency, µM, actives largely listed as activators; AID 602332; active means well fitted activation curve with a large enough effect; further: series mostly up to about 76 µM; nearly all actives have a fitted effect of over 35% in size
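ERSR induction read as luciferase luminescence (Bright-Glo, 10 min at room temperature) in stably transfected human U87-MG glioma cells exposed to compounds for 16 h, using GRP78 as sensor.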
D1 antag: antagonists of human D1 dopamine receptor; HEK293 TREx D1 cells, calcium flux, dopamine EC80; active compounds read low; activity change, negative = inhibition, % at 10 µM; 360,000 tested, 3.2% active; AID 504652; in the data active means activity change below about -30%
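Cells carrying a force-coupled, tetracycline-inducible human D1 receptor report calcium flux. Each well gets a 10 s baseline, compound with 180 s monitoring, then an EC80 dopamine stimulus with a second 180 s kinetic read.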
TRHR enhancer: TRH receptor (human) allosteric enhancement; TRHR cells, fluo-8 calcium fluorescence, EC20 TRH enhancement; enhancement, % at 2 µM; P34981; AID 493056; 360,000 tested, 0.66% active; in the data active means enhancement above about 30%
Target sequence (P34981 whole entry, looked up): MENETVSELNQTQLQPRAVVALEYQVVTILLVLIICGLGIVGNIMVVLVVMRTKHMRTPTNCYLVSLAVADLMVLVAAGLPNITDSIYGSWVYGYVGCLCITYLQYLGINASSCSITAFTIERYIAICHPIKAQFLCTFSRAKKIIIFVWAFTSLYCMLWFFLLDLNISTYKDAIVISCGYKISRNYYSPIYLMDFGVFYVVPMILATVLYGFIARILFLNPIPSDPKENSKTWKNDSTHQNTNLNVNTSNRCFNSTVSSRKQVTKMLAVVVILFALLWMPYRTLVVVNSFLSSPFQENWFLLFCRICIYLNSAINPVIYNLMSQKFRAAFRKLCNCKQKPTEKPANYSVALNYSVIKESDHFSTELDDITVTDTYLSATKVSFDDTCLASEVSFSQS
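Enhancer read-out: after compound pinning and an initial kinetic agonist-mode read, an EC20 of TRH (10 nM final) was injected and fluo-8 calcium signal (Ex 480/Em 530) followed at 1 s/cycle for 100 cycles in TRHR-expressing cells.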
D1 ag: human D1 receptor agonism; AID 504660; activation, % at 2 µM; 360,000 tested, 1% active; HEK293 T-REx D1 cells, calcium flux, agonist mode
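Inducible HEK293 T-REx D1 cells, force-coupled to calcium signalling, were plated at 4000 cells/well with tetracycline and held overnight at 30 C. After no-wash calcium dye loading, compound-evoked calcium rise over 180 s flagged agonists.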
TRHR ag: activates the human TRH receptor. TRHR cells, calcium flux fluo-8, FDSS agonist mode. activation, % at 2 µM. P34981. AID 493084. 360,000 tested, 0.18% active
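Steps: seed TRHR cells overnight; add fluo-8 no-wash Ca dye, RT 30 min–1.5 h; record 10 s baseline; pin-transfer compounds; monitor fluorescence 1 cycle/s for the agonist window. Calcium increases flag candidate agonists.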
A number is an active result. Unless noted, no stated cut-off is given here; in the data, active means activation above about 30%; inactive means the rest.

`CCCN(CCC)CC(O)COc1ccc2c(c1)OCO2` (configuration not stated) gave D1 potentiator inactive, GRP78 ERSR act inactive, D1 antag -45, TRHR enhancer inactive, D1 ag inactive and TRHR ag inactive.
For COc1cc(/C=C/C(O)=C/C(=O)/C=C/c2ccc(O)cc2)ccc1O the results were D1 potentiator inactive, GRP78 ERSR act inactive, D1 antag inactive, TRHR enhancer inactive, D1 ag 351 and TRHR ag 104.
Screening Cn1c(SCC(=O)NCCN2C(=O)CSC2=O)nnc1-c1ccccc1 returned D1 potentiator inactive, GRP78 ERSR act inactive, D1 antag inactive, TRHR enhancer inactive, D1 ag inactive and TRHR ag inactive.
Screening O=Cc1cc([N+](=O)[O-])ccc1N1CCOCC1 returned D1 potentiator inactive, GRP78 ERSR act inactive, D1 antag -39, TRHR enhancer inactive, D1 ag inactive and TRHR ag inactive.
Screening Cc1cc(NC(=O)CCS(=O)(=O)c2cc(Br)cc3c2N(C(=O)C2CC2)CC3)ccc1Br returned D1 potentiator inactive, GRP78 ERSR act inactive, D1 antag inactive, TRHR enhancer inactive, D1 ag inactive and TRHR ag inactive.
For COCCN1CN=C(Nc2nc3ccccc3o2)NC1 the results were D1 potentiator inactive, GRP78 ERSR act inactive, D1 antag inactive, TRHR enhancer inactive, D1 ag inactive and TRHR ag inactive.
`CC(C)c1cc(=O)n2[nH]c(SCc3ccc(Cl)cc3)nc2n1` gave D1 potentiator inactive, GRP78 ERSR act inactive, D1 antag inactive, TRHR enhancer inactive, D1 ag inactive and TRHR ag inactive.
`Cc1cccc(C)c1NC(=O)COC(=O)c1c2c(nc3ccccc13)/C(=C\c1ccc3c(c1)OCO3)CCC2` gave D1 potentiator inactive, GRP78 ERSR act inactive, D1 antag -33, TRHR enhancer inactive, D1 ag 94 and TRHR ag inactive.
O=C(Nc1ccc(OCc2ccccc2)cc1)c1cccnc1 was read as D1 potentiator inactive, GRP78 ERSR act inactive, D1 antag inactive, TRHR enhancer inactive, D1 ag 61 and TRHR ag inactive.
For COC(CN(C(=O)CCl)C(C(=O)NC1CCCCC1)c1ccc(Cl)cc1)OC (configuration not stated) the results were D1 potentiator inactive, GRP78 ERSR act inactive, D1 antag inactive, TRHR enhancer inactive, D1 ag inactive and TRHR ag inactive.
`CC1=C(c2ccc(C)c(C)c2)S(=O)(=O)N=C1N1CCC(C(=O)NCc2ccc(C)o2)CC1` gave D1 potentiator inactive, D1 antag inactive, TRHR enhancer 30.5, D1 ag inactive and TRHR ag inactive.
N#C/C(=C\c1ccc(Sc2ccccc2)o1)c1nc2ccccc2[nH]1 was read as D1 potentiator inactive, GRP78 ERSR act inactive, D1 antag inactive, TRHR enhancer inactive, D1 ag inactive and TRHR ag inactive.
`O=C(O)COc1ccccc1/C=N/NC(=O)CSc1nnc(SCc2cccc3ccccc23)s1` gave D1 potentiator inactive, GRP78 ERSR act inactive, D1 antag inactive, TRHR enhancer inactive, D1 ag 35 and TRHR ag inactive.
For Cc1cccc(NC(=O)NCc2cccnc2)c1C the results were D1 potentiator inactive, GRP78 ERSR act inactive, D1 antag -34, TRHR enhancer inactive, D1 ag inactive and TRHR ag inactive.
`CCOC1=C/C(=C/c2c(N)n3nc(S(=O)(=O)CC)sc3nc2=O)C=CC1=O` gave D1 potentiator inactive, GRP78 ERSR act inactive, D1 antag inactive, TRHR enhancer inactive, D1 ag inactive and TRHR ag 33.
For CC(=O)CC(=O)Nc1cccc2c1CCCC2 the results were D1 potentiator inactive, GRP78 ERSR act inactive, D1 antag inactive, TRHR enhancer inactive, D1 ag inactive and TRHR ag inactive.
Screening N#Cc1c(-c2cccnc2)c2c([nH]c1=O)-c1ccccc1OC2 returned D1 potentiator inactive, GRP78 ERSR act inactive, D1 antag -31, TRHR enhancer inactive, D1 ag inactive and TRHR ag inactive.
Screening N#Cc1c(-c2ccc(F)cc2)c2c([nH]c1=O)-c1ccccc1OC2 returned D1 potentiator inactive, GRP78 ERSR act inactive, D1 antag inactive, TRHR enhancer inactive, D1 ag inactive and TRHR ag inactive.
For Cc1cc2[nH]c(=O)c(=O)[nH]c2cc1S(=O)(=O)N1CCN(c2cccc(Cl)c2)CC1 the results were D1 potentiator inactive, GRP78 ERSR act inactive, D1 antag inactive, TRHR enhancer inactive, D1 ag inactive and TRHR ag inactive.
`Cc1cccc(C)c1NC(=O)COC(=O)CNC(=O)C1CCCCC1` gave D1 potentiator inactive, GRP78 ERSR act inactive, D1 antag -31.4, TRHR enhancer inactive, D1 ag inactive and TRHR ag inactive.
COc1ccc(CNC(=O)CN(C2CCCCC2)S(C)(=O)=O)cc1 was read as D1 potentiator inactive, GRP78 ERSR act inactive, D1 antag -32.4, TRHR enhancer inactive, D1 ag inactive and TRHR ag inactive.
For CC(C)c1ccc(CNC(=O)C(=O)NCCCn2ccnc2)cc1 the results were D1 potentiator inactive, GRP78 ERSR act inactive, D1 antag inactive, TRHR enhancer 31.9, D1 ag inactive and TRHR ag inactive.
For COc1ccc(C(=O)COC(=O)c2n[nH]c3ccccc23)c(OC)c1 the results were D1 potentiator inactive, GRP78 ERSR act inactive, D1 antag inactive, TRHR enhancer inactive, D1 ag inactive and TRHR ag inactive.
Screening CCOC(=O)C1CCN(C(=O)Cn2cc(C(=O)C3CC3)c3ccccc32)CC1 returned D1 potentiator inactive, GRP78 ERSR act inactive, D1 antag inactive, TRHR enhancer inactive, D1 ag inactive and TRHR ag inactive.
For Cc1cc(C)n2nc(C(=O)NCc3ccco3)nc2n1 the results were GRP78 ERSR act inactive.
`Nc1c(C=C2C=CC(=O)C=C2)c(=O)nc2sc(CC(=O)N3CCOCC3)nn12` gave D1 potentiator inactive, GRP78 ERSR act inactive, D1 antag inactive, TRHR enhancer inactive, D1 ag inactive and TRHR ag inactive.
CC(=O)Nc1ccc(S(=O)(=O)Oc2ccc(N3C(=O)C4CCCCC4C3=O)cc2)cc1 (configuration not stated) was read as D1 potentiator inactive, GRP78 ERSR act inactive, D1 antag -51.9, TRHR enhancer inactive, D1 ag 37.6 and TRHR ag inactive.
Screening CCOc1ccc(NC(=O)Cn2sc3nc(C)cc(C)c3c2=O)cc1 returned D1 potentiator inactive, GRP78 ERSR act inactive, D1 antag inactive, TRHR enhancer inactive, D1 ag inactive and TRHR ag inactive.
For NC(=O)C1(N2CCCCC2)CCN(C(=O)Nc2ccc(C(F)(F)F)cc2)CC1 the results were D1 potentiator inactive, D1 antag inactive, TRHR enhancer inactive, D1 ag inactive and TRHR ag inactive.
For CCOC(=O)C1=C(c2ccccc2)N=C2SCC(=O)N2C1c1cccc(OC)c1 (configuration not stated) the results were D1 potentiator inactive, GRP78 ERSR act inactive, D1 antag inactive, TRHR enhancer inactive, D1 ag inactive and TRHR ag inactive.
`COc1ccc(-c2[nH]ncc2/C=C(\C#N)C(=O)NC2CC2)cc1` gave D1 potentiator inactive, GRP78 ERSR act inactive, D1 antag inactive, TRHR enhancer inactive, D1 ag inactive and TRHR ag inactive.
